From PubChem BioAssay (NCATS) come the findings set out here.

SMILES strings stand for the structures. “And” between values parts separate entries of the source, which are not always exact repeats. Identical values can stand only once. Inconclusive results are not listed. Unmarked numbers belong to inactive results. The source made the active and inactive calls. Calls come from the whole dose curve; as a rule, active = well fitted curve in the direction sought with a large enough effect; inconclusive = small, poorly fitted or top-dose-only effect, or another doubt; inactive = no such curve, though single readings can be large; an effect the other way counts as inactive or inconclusive.

Assay [1] in a line: Quantitative highthroughput screen to assess conditional lethalithy of NOMO1 cells grown in RPMI1640 with untreated serum (RPMI+s) (AID 1963876).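 For viability: 100% = DMSO wells and 0% = empty wells without cells.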 Note: nearly all actives have a fitted effect of over 35% in size. Note: potency is the fitted concentration of half-maximal effect. The gist of the method:
(§1)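 Each medium arm—HPLM with 10% dialyzed FBS, or RPMI1640 with 5 mM glucose and 10% untreated or dialyzed FBS—was screened against an 11-point, 3-fold compound titration for 48 h at 37 °C, with CellTiter-Glo luminescence as endpoint.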

Assay [2] in a line: Quantitative highthroughput screen to assess conditional lethalithy of P12 Ichikawa cells grown in Human Plasma-Like Medium with dialyzed fetal bovine serum (HPLM+ds) (AID 1963879). For viability: series mostly up to about 46 µM. Note: nearly all actives have a fitted effect of over 35% in size. Note: potency is the fitted concentration of half-maximal effect. Conditions: Potency: viability. Summed up:
as §1

A short description of assay [3]: Quantitative highthroughput screen to assess conditional lethalithy of P12 Ichikawa cells grown in RPMI1640 with dialyzed fetal bovine serum (RPMI+ds) (AID 1963880).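 For viability: 100% = DMSO wells and 0% = empty wells on each plate.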 Note: nearly all actives have a fitted effect of over 35% in size. Note: potency is the fitted concentration of half-maximal effect. Conditions: Potency: P12-Ichikawa viability. Summed up: as §1
A short description of assay [4]: Quantitative highthroughput screen to assess conditional lethalithy of P12 Ichikawa cells grown in RPMI1640 with untreated serum (RPMI+s) (AID 1963881).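 For viability: series mostly up to about 46 µM; 100% = DMSO wells and 0% = empty wells without cells.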 Note: nearly all actives have a fitted effect of over 35% in size. Note: potency is the fitted concentration of half-maximal effect. Conditions: Potency: viability. The gist of the method:
as §1

A short description of assay [5]: Quantitative highthroughput screen to assess conditional lethalithy of SEM cells grown in Human Plasma-Like Medium with dialyzed fetal bovine serum (HPLM+ds) (AID 1963882). For viability: series mostly up to about 46 µM. Note: nearly all actives have a fitted effect of over 35% in size. Note: potency is the fitted concentration of half-maximal effect. The gist of the method: as §1
Assay [6] can be described thus: Quantitative highthroughput screen to assess conditional lethalithy of SEM cells grown in RPMI1640 with unreated serum (RPMI+s) (AID 1963883).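 For viability: 100% = DMSO wells and 0% = empty wells without cells.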 Note: nearly all actives have a fitted effect of over 35% in size. Note: potency is the fitted concentration of half-maximal effect. The gist of the method:
as §1

Assay [7] can be described thus: Quantitative highthroughput screen to assess conditional lethalithy of SEM cells grown in RPMI1640 with dialyzed fetal bovine serum (RPMI+ds) (AID 1963884).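 For viability: series mostly up to about 46 µM; 100% = DMSO control wells and 0% = empty wells without cells.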 Note: nearly all actives have a fitted effect of over 35% in size. Note: potency is the fitted concentration of half-maximal effect. Summed up: as §1
A short description of assay [8]: Cellular viability qHTS for adrenocortical cancer (ACC) cell line SW-13 (AID 1963989).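 For activity (max response): cells grown in serum-free medium with ITS supplement; % is set by controls: 0 for no effect and ±100 for the full control effect.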 Note: nearly all actives have a fitted effect of over 65% in size. Note: potency is the fitted concentration of half-maximal effect. Conditions: SW-13 ACC cells viability, CellTiter-Glo, 48 h; activity (max response): stronger effect = lower value. The gist of the method: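 IC50 and maximal-response values come from four-parameter logistic fits of titration data. SW-13 cells in serum-free medium received compounds (up to 46 uM final) for 48 h before CellTiter-Glo luminescence.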

Assay [9] can be described thus: Cellular viability qHTS for adrenocortical cancer (ACC) cell line NCI-H295R (AID 1963990). Note: nearly all actives have a fitted effect of over 60% in size. Note: potency is the fitted concentration of half-maximal effect. Summed up: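 Adrenocortical carcinoma cells, suspended at 300 000 cells/mL in serum-free DMEM plus ITS, rested overnight before pin transfer of compound. After two days' incubation, ATP-dependent luminescence was recorded and curve-fitted.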
Assay [10] in a line: Quantitative highthroughput screen to assess conditional lethalithy of NOMO1 cells grown in RPMI1640 with dialyzed fetal bovine serum (RPMI+ds) (AID 1963877).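 Note: series mostly up to about 46 µM; 100% = DMSO control wells and 0% = empty wells; nearly all actives have a fitted effect of over 30% in size.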 The gist of the method:
as §1

Assay [11] in a line: Quantitative highthroughput screen to assess conditional lethalithy of NOMO1 cells grown in Human Plasma-Like Medium with dialyzed fetal bovine serum (HPLM+ds) (AID 1963878).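 For viability: 100% = DMSO wells and 0% = empty wells on each plate.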 Note: nearly all actives have a fitted effect of over 35% in size. Note: potency is the fitted concentration of half-maximal effect. The gist of the method:
as §1

Regarding `CC[C@]12C=CCN3CC[C@@]4(c5cc([C@@]6(C(=O)OC)C[C@H]7C[C@@H](C(C)(F)F)CN(Cc8c6[nH]c6ccccc86)C7)c(OC)cc5N(C)[C@H]4[C@@](O)(C(=O)OC)[C@H]1OC(C)=O)[C@@H]32`, the Potency was 0.0332 µM (active) in [1]; 0.0372 µM (active) in assay [2]; 0.0743 µM (active) in assay [3]; 0.0264 µM (active) in [4]; 0.0296 µM (active) in [5]; 0.0187 µM (active) in [6]. Besides, the Potency in assay [7] was 0.0332 µM (active).

On to `O=C(O)CCC1CCC(c2cc(F)ccc2F)(S(=O)(=O)c2ccc(Cl)cc2)CC1` (stereo unspecified), for which the Potency was 1.48 µM (active) in assay [1], 8.33 µM (active) in assay [2], 14.8 µM (active) in assay [3] and 9.35 µM (active) in assay [4]. Moreover, the Potency entry in assay [5], in [7] and in [9] was “inactive” each time. In addition, the activity (max response) in [8] was -1.6%.

For `O=[N+]([O-])c1cn2c(n1)OC[C@@H](OCc1ccc(OC(F)(F)F)cc1)C2`, the Potency result in assay [10], in [11], in assay [3], in [4], in [5] and in [6] was “inactive” in each case. Moreover, the Potency result in [7] and in [9] was “inactive” each time.

As to `N#CC(=Cc1ccc(O)c(O)c1)C(=O)NCc1ccccc1`, in [1], the Potency entry was “inactive”. In addition, the Potency in [6] is 20.9 µM (active).

In the case of `O=C(OCC#CCSc1nnc(-c2cccc3ccccc23)o1)c1cc2ccccc2s1`, the Potency entry in [10], in assay [11], in assay [2], in assay [3], in [4] and in [5] was “inactive” throughout. The Potency entry in assay [6] and in [7] was “inactive” in each case.

Regarding `O=C(O)c1ccc(O)c2ncc(N3CCOCC3)cc12`, the Potency entry in [1] and in assay [9] was “inactive” throughout. Moreover, in assay [8], the activity (max response) is -5.09%.

Consider `Cc1cc(SCc2sc(-c3ccc(C(F)(F)F)cc3)nc2C)ccc1OCC(=O)O`, for which the Potency result in assay [10], in assay [11], in assay [2], in assay [3], in assay [4] and in assay [9] was “inactive” each time.

Turning to `CCN1CCN(C(=O)N[C@H](C(=O)N[C@@H]2C(=O)N3C(C(=O)O)=C(CSc4nnnn4C)CS[C@@H]23)c2ccc(O)cc2)C(=O)C1=O`, the Potency entry in [10], in assay [11], in assay [2], in assay [3], in [4] and in [5] was “inactive” in each case. Also, the Potency entry in assay [6] and in assay [7] was “inactive” in each case.

`COc1ccc(CCC(=O)c2c(O)cc(O[C@@H]3O[C@H](CO)[C@@H](O)[C@H](O)[C@@H]3O[C@@H]3O[C@@H](C)[C@H](O)[C@@H](O)[C@@H]3O)cc2O)cc1O`: in assay [1], the Potency was 13.2 µM (active). The Potency entry in [3], in assay [4], in [5], in assay [6] and in assay [7] was “inactive” in each case.

As for `O=C(O)COCCN1CCN(C(c2ccccc2)c2ccc(Cl)cc2)CC1` (stereo unspecified), the Potency result in assay [10], in assay [11], in assay [2], in [3], in assay [4] and in [5] was “inactive” in each case. Besides, the Potency result in [6], in [7] and in assay [9] was “inactive” each time. Besides, the activity (max response) in assay [8] was 9.41%.

Take `O=C(N[C@@H](c1ccccc1)[C@@H]1CCCCN1)c1cccc(C(F)(F)F)c1Cl`: the Potency result in assay [10], in assay [11] and in assay [2] was “inactive” in each case. For the same molecule, the Potency in [8] is 28.2 µM (active); in assay [9], 8.91 µM (active).

`O=c1[nH]c(=O)n([C@H]2C[C@@H](O)[C@@H](CO)O2)cc1I`: the Potency result in assay [10] and in assay [3] was “inactive” in each case. Moreover, the Potency in assay [11] was 11.8 µM (active); in assay [5] it was 7.43 µM (active).

For `NC(=O)c1ccc(-c2nc(-c3ccc4c(c3)OCCO4)c(-c3ccccn3)[nH]2)cc1`, the Potency entry in assay [10], in assay [11], in [2], in assay [3], in assay [4] and in assay [5] was “inactive” each time. Further, the Potency result in assay [7] is “inactive”. In assay [8], the activity (max response) was -9.07%.

Regarding `COCCCOc1ccnc(CS(=O)c2nc3ccccc3[nH]2)c1C` (stereo unspecified), the Potency entry in assay [10], in assay [11], in assay [2], in assay [4], in [5] and in [6] was “inactive” each time. Besides, the Potency result in [7] and in [9] was “inactive” throughout. The activity (max response) in assay [8] was 10.6% and -5.29%.

Regarding `CCCNC(=O)[C@H]1O[C@H]1C(=O)N[C@H](C(=O)N1CCC[C@@H]1C(=O)OC)C(C)CC` (stereo partly specified), the Potency was 13.2 µM (active) in assay [1]; 16.6 µM (active) in [3]; 16.6 µM (active) in assay [4]; 20.9 µM (active) in assay [5]; 14.8 µM (active) in assay [6]; 16.6 µM (active) in assay [7].

For `NC(=O)NN=Cc1ccc([N+](=O)[O-])o1`, the Potency entry in assay [10], in assay [11], in assay [3], in assay [5], in [6] and in assay [7] was “inactive” in each case.

With `Nc1ccc(S(=O)(=O)Nc2ncccn2)cc1`, the Potency result in assay [10], in assay [11], in [2], in [3], in assay [4] and in [5] was “inactive” throughout. Besides, in [6], the Potency entry was “inactive”.

For `CN(C)CCN(Cc1ccc(Cl)cc1)c1ccccn1`, the Potency result in assay [10], in [11], in assay [2], in [3], in assay [4] and in [5] was “inactive” in each case. Moreover, the Potency entry in assay [6], in assay [7] and in [9] was “inactive” in each case. In assay [8], the activity (max response) is -3.95%.
